# Records with an inconclusive call do not appear. Activity calls are given as the source filed them. The calls were made as follows, unless noted: active = hit-call score of the fitted dose curve at least 0.9, where 1 is the maximum; inactive = score below 0.9.
# How the values were obtained:
# [1] = CCTE_Simmons_MITO_inhib_resp_rate: CCTE's HepG2 Seahorse XF Respirometric Screening Assay at Inhibited Respiratory State [full ETC block], Simmons Lab (AID 2284006); conditions: actives raise or lower the signal
# Summary of the method: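 HepG2 cells on Seahorse XF96; oxygen consumption measured after test compound, then FCCP, then rotenone/antimycin A injections over 72 min. Test chemicals at 7 concentrations, 125 nM–100 uM final. OCR fitted bidirectionally versus DMSO.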
# [2] = CCTE_Simmons_MITO_viability: CellTiter-Glo Viability Assessment for CCTE's HepG2 Seahorse XF Respirometric Screening Assay [post-hoc], Simmons Lab (AID 2284007; active = hit-call score of the fitted dose curve at least 0.9, where 1 is the maximum)
# Summary of the method: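 HepG2 cells from the Seahorse XF respirometry run were exposed 90 min to a 7-point series, 125 nM–100 uM final, DMSO vehicle; ATP content then read by luciferase luminescence. Three biological replicates, technical singles; loss of signal fitted versus DMSO.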
# [3] = CCTE_Shafer_MEA_acute_spike_number: CCTE's Neural Acute Assay for Total Number of Spikes, Shafer Lab (AID 2284008);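 as to AC50: curve fitted for decrease in spike count so AC50 reflects inhibitors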
# Summary of the method: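 Using an adaptive detector set to 8x rms noise, spikes were counted in 40-min windows before and after compound addition (0.03-40 uM) to rat cortical networks at 37 C; the well-level change from baseline was analysed relative to DMSO.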
# [4] = CCTE_Shafer_MEA_acute_firing_rate_mean: CCTE's Neural Acute Assay for Mean Firing Rate, Shafer Lab (AID 2284009);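 also: analyzed for loss of signal so actives lower firing rate relative to DMSO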
# Summary of the method: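 Read-out: well-mean spike rate (spikes/recording length/electrodes), % change from 40 min pre-dose baseline to 40 min with compound. Rat cortical cultures, DIV 13 or 15, 37 C; 0.03-40 uM; DMSO as negative control.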
# [5] = CCTE_Harrill_HTTr_Viability_MCF7: CCTE's 6-hour Cell Viability Assessment for the High-Throughput Transcriptomics (HTTr) Platform, in MCF-7 cells cultured in DMEM + 10% fetal bovine serum, Harrill Lab (AID 2284010)
# Summary of the method: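 Membrane integrity was scored by high-content imaging of propidium iodide dye exclusion after a 6 h exposure across an eight-point dilution series. Data were fitted bidirectionally relative to DMSO as negative control and baseline.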
# [6] = CCTE_Harrill_HTTr_Apoptosis_MCF7: CCTE's 6-hour Apoptosis Assessment for the High-Throughput Transcriptomics (HTTr) Platform, in MCF-7 cells cultured in DMEM + 10% fetal bovine serum, Harrill Lab (AID 2284011)
# Summary of the method: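 Apoptosis in MCF-7 cells grown in DMEM with 10% fetal bovine serum was scored after a six hour exposure by high content imaging of caspase-3/7 activation (CellEvent Caspase 3/7 Green), with DMSO serving as negative control and baseline.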
# [7] = CCTE_Harrill_HTTr_CellCount_MCF7: CCTE's Cell Proliferation Assessment for the High-Throughput Transcriptomics (HTTr) Platform, Harrill Lab (AID 2284012; active = hit-call score of the fitted dose curve at least 0.9, where 1 is the maximum;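 also: cells exposed to compound for six hours; intended direction is loss of nuclei count meaning fewer cells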)
# Summary of the method: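 MCF-7 cells were exposed for 6 h to an eight-point dilution series; Hoechst-labeled nuclei were counted by high content imaging. Curves were fitted bidirectionally against DMSO as negative control and baseline, with signal loss indicating reduced cell count.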
# [8] = CCTE_Shafer_MEA_acute_burst_number: CCTE's Neural Acute Assay for Single-Electrode Bursts, Shafer Lab (AID 2284013)
# Summary of the method: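 Rat cortical cultures, DIV 13/15; 40 min baseline, then 40 min with compound 0.03-40 uM, 37 C. Spikes: 300-5000 Hz band-pass, threshold 8x rms noise. Readout = % change in single-electrode bursts vs baseline, loss-of-signal fit.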
# [9] = CCTE_Shafer_MEA_acute_burst_duration_mean: CCTE's Neural Acute Assay for Mean Burst Duration, Shafer Lab (AID 2284014);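 also: hits are decreases in mean burst duration relative to DMSO controls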
# Summary of the method: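 Primary rat cortical neurons on 16-electrode MEA wells, treated on DIV 13 or 15 with compound (0.03-40 uM; ≥3 wells each). 40-min baseline and 40-min exposure recordings at 37 C; percent change in mean burst duration per well versus DMSO.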
# [10] = CCTE_Shafer_MEA_acute_per_burst_spike_number_mean: CCTE's Neural Acute Assay for Average Number of Spikes Per Burst, Shafer Lab (AID 2284015);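 also: hits are decreases in mean spikes per burst versus baseline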
# Summary of the method: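 Percent change in mean spikes per single-electrode burst is compared between a 40 min baseline and a 40 min recording with compound (0.03-40 uM). Cultures were rat cortical neurons on MEA plates at DIV 13 or 15, recorded at 37 C, with DMSO as the negative control.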
# [11] = CCTE_Shafer_MEA_acute_interburst_interval_mean: CCTE's Neural Acute Assay for Mean Interburst Interval, Shafer Lab (AID 2284016);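 also: percent change of mean interburst interval versus each well's own pre-dose baseline; curves fitted for decrease in interburst interval relative to DMSO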
# Summary of the method: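 Percent change in mean single-electrode interburst interval was calculated per well from 40 min recordings before and after compound (0.03-40 uM). Recordings were made at 37 C on rat cortical cultures at DIV 13 or 15, with spikes detected at 8x rms threshold.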
# [12] = CCTE_Shafer_MEA_acute_burst_percentage_mean: CCTE's Neural Acute Assay for Percentage of Spikes in a Burst, Shafer Lab (AID 2284017);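 as to AC50: curve fitted for loss of signal so potency reflects decreased burst percentage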
# Summary of the method: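 Well-level mean burst percentage from a 40-min recording after compound (0.03-40 uM) expressed as percent change from a 40-min baseline at 37C. Cultures: primary rat cortical neurons on MEA, dosed on DIV 13 or 15; fitted downward relative to DMSO.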
# [13] = CCTE_Shafer_MEA_acute_burst_percentage_std: CCTE's Neural Acute Assay for Standard Deviation of Burst Percentage, Shafer Lab (AID 2284018);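 also: fitted in the negative direction so actives lower burst percentage SD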
# Summary of the method: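 Primary rat cortical neurons on 16-electrode MEA wells were recorded 40 min at baseline (DIV 13 or 15), then 40 min after compound (0.03-40 uM), at 37 C. Well value is SD across electrodes of spikes-in-bursts/total spikes; endpoint is percent change, DMSO-referenced.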
# [14] = CCTE_Shafer_MEA_acute_per_network_burst_spike_number_mean: CCTE's Neural Acute Assay for Average Number of Spikes in a Network Burst, Shafer Lab (AID 2284019)
# Summary of the method: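 Primary rat cortical neurons on 16-electrode MEA wells, DIV 13 or 15, 37 C; 40-min baseline then 40-min recording with compound (0.03-40 uM). Spikes per network burst (total spikes/number of bursts) expressed as percent change from baseline, DMSO reference.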
# [15] = CCTE_Shafer_MEA_acute_per_network_burst_spike_number_std: CCTE's Neural Acute Assay for Standard Deviation of Number of Spikes in a Network Burst, Shafer Lab (AID 2284020);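 also: fitted for decrease in spike-number SD versus DMSO so actives lower it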
# Summary of the method: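 Primary rat cortical neurons on 48-well MEAs (16 electrodes/well) recorded at DIV 13 or 15: 40-min baseline, then 40 min with compound (0.03-40 uM), 37 C. Value is percent change in SD of spikes per network burst, relative to DMSO.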
# [16] = CCTE_Shafer_MEA_acute_network_burst_percentage: CCTE's Neural Acute Assay for Percentage of Network Bursts, Shafer Lab (AID 2284022);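 also: curves fitted for loss so actives lower network burst percentage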
# Summary of the method: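 On DIV 13 or 15, at least three wells of rat cortical neurons per compound are dosed at 0.03-40 uM. Spontaneous firing is detected at 8x rms noise for 40 min before and after dosing at 37 C. The percent change in network-burst spike share is reported.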
# [17] = CCTE_Shafer_MEA_acute_cross_correlation_area: CCTE's Neural Acute Assay for Area of Cross Correlation, Shafer Lab (AID 2284024);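 also: area under pooled inter-electrode spike cross-correlation near zero lag as percent change from own baseline; curves fitted for loss of cross-correlation area so actives lower synchrony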
# Summary of the method: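 Extracellular recordings from cultured rat cortical neurons measure network synchrony as cross-correlation area; each well's post-compound value (0.03-40 uM, 40 min) is compared with its own 40 min baseline to give percent change.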
# [18] = CCTE_Shafer_MEA_acute_cross_correlation_HWHM: CCTE's Neural Acute Assay for Cross Correlation at Half Width at Half Maximum, Shafer Lab (AID 2284026);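 also: percent change per well from pre-dose baseline in spike cross-correlogram half width; hits are a decrease in cross-correlogram half width relative to DMSO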;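 as to outcome: spontaneous network firing of rat primary cortical neurons on multiwell microelectrode arrays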
# Summary of the method: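 Percent change in cross-correlogram half width at half maximum, narrower meaning more synchrony, was derived per well from paired 40-min recordings before and during exposure to 0.03-40 uM compound in rat cortical cultures at 37 C.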
smiles,measurement,setting,value
CC(C)(C)CC(C)(C)c1ccc(O)cc1,outcome,[1],inactive
same,outcome,[2],inactive
same,AC50,[3],6.06 µM (active)
same,AC50,[4],6.07 µM (active)
same,outcome,[5],inactive
same,outcome,[6],inactive
same,outcome,[7],inactive
same,outcome,[8],inactive
same,outcome,[9],inactive
same,outcome,[10],inactive
same,AC50,[11],5 µM (active)
same,outcome,[12],inactive
same,outcome,[13],inactive
same,outcome,[14],inactive
same,outcome,[15],inactive
same,outcome,[16],inactive
same,outcome,[17],inactive
same,AC50,[18],36.4 µM (active)
O=[N+]([O-])c1ccc2c3c(cccc13)CC2,outcome,[5],inactive
same,outcome,[6],inactive
O=Cc1cccc(Oc2ccccc2)c1,outcome,[5],inactive
same,outcome,[6],inactive
Cc1cc(Cl)ccc1O[C@H](C)C(=O)O,outcome,[5],inactive
same,outcome,[6],inactive
CCN1CCC2(CC1)COc1cc3c(cc12)N(C(=O)c1ccc(-c2ccc(-c4nnc(C)o4)cc2C)cc1)CC3,AC50,[3],7.7 µM (active)
same,AC50,[4],7.7 µM (active)
same,AC50,[5],66.2 µM (active)
same,AC50,[6],60.3 µM (active)
same,outcome,[7],inactive
same,outcome,[8],inactive
same,outcome,[9],inactive
same,outcome,[10],inactive
same,outcome,[11],inactive
same,AC50,[12],27.3 µM (active)
same,outcome,[13],inactive
same,outcome,[14],inactive
same,AC50,[15],30.1 µM (active)
same,AC50,[16],24.9 µM (active)
same,outcome,[17],inactive
same,AC50,[18],31.2 µM (active)
CCNc1nc(NC(C)(C)C)nc(SC)n1,outcome,[5],inactive
same,outcome,[6],inactive
CC(C)(OO)c1ccccc1,outcome,[3],inactive
same,outcome,[4],inactive
same,outcome,[5],inactive
same,outcome,[6],inactive
same,outcome,[7],inactive
same,outcome,[8],inactive
same,outcome,[9],inactive
same,outcome,[10],inactive
same,outcome,[11],inactive
same,outcome,[12],inactive
same,outcome,[13],inactive
same,outcome,[14],inactive
same,outcome,[15],inactive
same,outcome,[16],inactive
same,outcome,[17],inactive
same,outcome,[18],inactive

# Reference: PubChem BioAssay (EPA / NIEHS)
